Here are results for 15 compounds from ChEMBL document CHEMBL2218924, “A broad activity screen in support of a chemogenomic map for kinase signalling research and drug discovery” (Biochem J, 2013).

Experiment [1] deals with Protein kinase C alpha type (Homo sapiens) (UniProt P17252). Conditions: at 1 µM.
For experiment [2] the target is unchanged. To be noted: at 10 µM.
In experiment [3] the target is Protein kinase C beta type (Homo sapiens) (UniProt P05771). To be noted: at 1 µM.
For experiment [4] the target is unchanged. To be noted: at 10 µM.
For experiment [5] the target is unchanged. To be noted: at 1 µM. This is another data set of the same source.
For experiment [6] the target is unchanged. To be noted: at 10 µM. The source holds these as a separate data set.
Experiment [7] deals with Protein kinase C gamma type (Homo sapiens) (UniProt P05129). To be noted: at 1 µM.
Experiment [8] has the same target. Conditions: at 10 µM.
The target of experiment [9] is Protein kinase C delta type (Homo sapiens) (UniProt Q05655). Conditions: at 1 µM.
For experiment [10] the target is unchanged. To be noted: at 10 µM.
Experiment [11] addresses T1, Protein kinase C epsilon type (Homo sapiens) (UniProt Q02156).
T1 sequence (whole entry): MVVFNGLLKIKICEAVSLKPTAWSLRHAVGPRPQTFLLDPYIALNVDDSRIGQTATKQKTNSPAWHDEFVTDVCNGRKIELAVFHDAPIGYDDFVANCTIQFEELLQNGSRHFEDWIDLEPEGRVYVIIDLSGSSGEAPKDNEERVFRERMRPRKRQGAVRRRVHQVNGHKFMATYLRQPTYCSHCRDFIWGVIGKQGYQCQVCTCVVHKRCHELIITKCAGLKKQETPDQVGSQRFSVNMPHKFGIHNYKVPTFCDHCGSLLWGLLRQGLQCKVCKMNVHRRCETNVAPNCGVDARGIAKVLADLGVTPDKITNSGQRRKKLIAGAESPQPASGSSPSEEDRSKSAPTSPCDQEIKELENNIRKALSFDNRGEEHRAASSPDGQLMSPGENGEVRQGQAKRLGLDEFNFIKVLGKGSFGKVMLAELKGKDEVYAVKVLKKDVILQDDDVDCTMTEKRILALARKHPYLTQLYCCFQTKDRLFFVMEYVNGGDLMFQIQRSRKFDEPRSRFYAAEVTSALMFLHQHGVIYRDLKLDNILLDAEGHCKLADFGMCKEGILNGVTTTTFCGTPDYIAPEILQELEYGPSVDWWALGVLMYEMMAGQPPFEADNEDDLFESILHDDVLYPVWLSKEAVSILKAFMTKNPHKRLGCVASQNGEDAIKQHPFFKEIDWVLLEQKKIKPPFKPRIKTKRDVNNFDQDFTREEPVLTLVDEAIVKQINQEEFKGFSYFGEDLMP
Conditions: at 1 µM.

The target of experiment [12] is T1, Protein kinase C epsilon type (Homo sapiens). To be noted: at 10 µM.

Sequence of Protein kinase C delta type (Homo sapiens) (Q05655 whole entry, looked up): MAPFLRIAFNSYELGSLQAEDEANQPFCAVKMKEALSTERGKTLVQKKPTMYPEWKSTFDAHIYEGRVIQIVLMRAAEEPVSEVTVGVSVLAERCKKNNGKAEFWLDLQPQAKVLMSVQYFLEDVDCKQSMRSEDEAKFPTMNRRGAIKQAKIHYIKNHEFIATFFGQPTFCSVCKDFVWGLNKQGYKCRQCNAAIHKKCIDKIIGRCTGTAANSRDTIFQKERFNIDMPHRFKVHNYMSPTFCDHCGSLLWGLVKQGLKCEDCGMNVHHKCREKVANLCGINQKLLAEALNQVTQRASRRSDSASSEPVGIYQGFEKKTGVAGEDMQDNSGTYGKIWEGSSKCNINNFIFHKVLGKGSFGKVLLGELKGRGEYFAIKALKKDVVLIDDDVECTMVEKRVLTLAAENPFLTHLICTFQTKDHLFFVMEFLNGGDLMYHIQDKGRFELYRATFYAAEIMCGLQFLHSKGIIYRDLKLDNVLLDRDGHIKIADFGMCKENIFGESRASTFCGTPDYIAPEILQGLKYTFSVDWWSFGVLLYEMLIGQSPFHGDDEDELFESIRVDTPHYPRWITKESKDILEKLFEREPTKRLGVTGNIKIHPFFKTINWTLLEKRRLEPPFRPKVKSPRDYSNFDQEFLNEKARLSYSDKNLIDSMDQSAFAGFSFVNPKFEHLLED
Sequence of Protein kinase C beta type (Homo sapiens) (P05771 2-671 limits assumed): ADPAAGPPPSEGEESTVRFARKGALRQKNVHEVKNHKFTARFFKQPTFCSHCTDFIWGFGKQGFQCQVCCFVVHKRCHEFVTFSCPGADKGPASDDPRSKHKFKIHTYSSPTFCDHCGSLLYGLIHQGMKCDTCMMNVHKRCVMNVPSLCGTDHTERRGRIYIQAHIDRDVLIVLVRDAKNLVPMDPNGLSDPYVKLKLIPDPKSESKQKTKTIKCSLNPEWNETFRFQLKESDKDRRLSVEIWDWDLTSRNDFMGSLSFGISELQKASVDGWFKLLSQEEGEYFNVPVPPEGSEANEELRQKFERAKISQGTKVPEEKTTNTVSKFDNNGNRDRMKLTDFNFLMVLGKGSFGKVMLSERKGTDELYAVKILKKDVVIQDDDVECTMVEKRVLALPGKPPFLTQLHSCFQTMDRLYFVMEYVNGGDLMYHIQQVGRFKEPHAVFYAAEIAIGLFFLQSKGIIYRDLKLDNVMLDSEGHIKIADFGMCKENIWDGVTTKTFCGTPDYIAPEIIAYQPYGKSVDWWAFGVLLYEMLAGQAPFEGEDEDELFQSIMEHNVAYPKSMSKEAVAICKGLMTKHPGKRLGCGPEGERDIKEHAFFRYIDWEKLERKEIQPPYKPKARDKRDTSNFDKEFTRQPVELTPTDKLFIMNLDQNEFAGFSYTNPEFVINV

One may read the residual activity as the signal under treatment as a percentage of the control signal. As to `CC(=O)O/N=C1\C(=C2\C(=O)Nc3cc(Br)ccc32)Nc2ccccc21`, the residual activity stood at 105% in [1]; 101% in experiment [2]; 122% in experiment [3]; 122% in experiment [4]; 105% in [5]; 94% in [6]. The residual activity in experiment [7] was found to be 97%; in experiment [8], 109%; in experiment [9] it was 98%; in [10], 108%; in experiment [11], 107%; in [12], 93%.

For the compound `Cc1ccc(NC2=CC(=O)c3sc(C)nc3C2=O)cc1`, the residual activity in experiment [1] is 106%; in experiment [2] it was 105%; in experiment [3] it was 98%; in experiment [4] it was 88%; in experiment [5], 112%; in experiment [6], 101%. The residual activity in experiment [7] is 102%; in experiment [8] it was 108%; in experiment [9] it was 103%; in experiment [10], 102%; in experiment [11] it was 87%; in experiment [12], 94%.

For the compound `O=C(Nc1cccc(Nc2cc(Nc3cccc(C(F)(F)F)c3)ncn2)c1)C1CC1`, the residual activity stood at 102% in experiment [1]; 101% in experiment [2]; 105% in experiment [3]; 104% in [4]; 98% in [5]; 97% in experiment [6]. Also, the residual activity in experiment [7] was 112%; in experiment [8] it was 106%; in experiment [9], 93%; in experiment [10], 94%; in experiment [11], 90%; in [12], 97%.

With `COc1ccc(OC)c2c(=S)c3ccccc3[nH]c12`, the residual activity amounted to 102% in experiment [1]; 101% in experiment [2]; 89% in [3]; 115% in [4]; 106% in experiment [5]; 97% in [6]. The residual activity amounted to 96% in experiment [7]; 91% in experiment [8]; 103% in experiment [9]; 98% in experiment [10]; 98% in [11]; 109% in [12].

As for `O=C1NC(=O)c2c1c1c3ccccc3[nH]c1c1[nH]c3cc(Br)ccc3c21`, the residual activity was 102% in experiment [1]; 103% in experiment [2]; 108% in experiment [3]; 95% in [4]; 104% in [5]; 95% in [6]. Besides, the residual activity was found to be 99% in experiment [7]; 100% in [8]; 97% in experiment [9]; 102% in experiment [10]; 94% in experiment [11]; 102% in [12].

With `CC(=O)c1ccc(N2CCOCC2)cc1O`, the residual activity worked out at 101% in [1]; 102% in experiment [2]; 107% in experiment [3]; 101% in [4]; 100% in [5]; 93% in [6]. Further, the residual activity in [7] was determined as 109%; in [8], 108%; in [9], 101%; in [10], 103%; in [11], 91%; in experiment [12], 82%.

For the compound `c1ccc2c(-c3ccncc3)c[nH]c2c1`, the residual activity in experiment [1] was 98%; in experiment [2] it was 80%; in experiment [3] it was 105%; in experiment [4], 64%; in experiment [5], 98%; in experiment [6], 65%. Moreover, the residual activity in experiment [7] worked out at 106%; in [8], 86%; in experiment [9] it was 63%; in [10], 23%; in experiment [11], 73%; in experiment [12], 55%.

For `O=C1NC(=O)c2cc(Nc3ccc(F)cc3)c(Nc3ccc(F)cc3)cc21`, the residual activity in experiment [1] stood at 104%; in experiment [2], 101%; in experiment [3] it was 107%; in experiment [4], 86%; in [5], 93%; in experiment [6] it was 103%. Moreover, the residual activity was 111% in [7]; 98% in experiment [8]; 97% in [9]; 105% in [10]; 67% in experiment [11]; 73% in experiment [12].

With `CNc1cc2c(Nc3cccc(Br)c3)ncnc2cn1`, the residual activity in experiment [1] was found to be 106%; in experiment [2], 95%; in [3] it was 118%; in experiment [4], 105%; in [5] it was 104%; in experiment [6], 103%. The residual activity came out at 109% in experiment [7]; 94% in experiment [8]; 104% in [9]; 105% in experiment [10]; 96% in experiment [11]; 99% in experiment [12].

In the case of `CC#CC(=O)Nc1cc2c(Nc3ccc(F)c(Cl)c3)ncnc2cn1`, the residual activity was 103% in [1]; 96% in [2]; 113% in experiment [3]; 103% in [4]; 101% in [5]; 101% in experiment [6]. For the same compound, the residual activity was determined as 109% in experiment [7]; 105% in experiment [8]; 94% in experiment [9]; 102% in experiment [10]; 90% in experiment [11]; 94% in experiment [12].

On to `CC(C)n1cnc2c(NCc3ccccc3)nc(NCCCO)nc21`, for which the residual activity in [1] is 99%; in experiment [2] it was 102%; in experiment [3] it was 106%; in [4], 105%; in experiment [5] it was 105%; in [6] it was 104%. Further, the residual activity in experiment [7] was found to be 92%; in [8] it was 104%; in experiment [9] it was 94%; in [10], 98%; in experiment [11], 91%; in experiment [12], 103%.

As for `O=C(O)c1ccc2c3c1cccc3c(=O)n1c3ccccc3nc21`, the residual activity in [1] is 99%; in [2], 98%; in [3] it was 125%; in experiment [4] it was 113%; in experiment [5], 115%; in experiment [6], 100%. Also, the residual activity in [7] worked out at 94%; in experiment [8] it was 74%; in experiment [9] it was 100%; in experiment [10], 107%; in [11], 112%; in experiment [12], 109%.

As for `COc1cc2ncnc(Nc3ccc(O)c(Br)c3)c2cc1OC`, the residual activity in [1] worked out at 107%; in [2], 109%; in experiment [3] it was 97%; in [4], 83%; in experiment [5], 94%; in experiment [6], 97%. Moreover, the residual activity in experiment [7] amounted to 102%; in [8], 100%; in experiment [9], 100%; in [10], 81%; in experiment [11] it was 89%; in experiment [12] it was 83%.

With `CC(C)n1cnc2/c(=N/c3cccc(Cl)c3)nc(NCCO)[nH]c21`, the residual activity in experiment [1] came out at 101%; in experiment [2] it was 63%; in experiment [3], 104%; in experiment [4] it was 89%; in experiment [5], 101%; in experiment [6] it was 100%. Besides, the residual activity in experiment [7] amounted to 99%; in experiment [8] it was 70%; in experiment [9] it was 96%; in [10], 82%; in experiment [11], 75%; in experiment [12], 92%.

Regarding `CO[C@H]1[C@@H](OC)C[C@H](C)[C@@H](OC)C2=CC(=O)C=C(NC(=O)/C(C)=C/C=C/[C@H](OC)[C@@H](OC(N)=O)/C(C)=C/[C@@H]1C)C2=O`, the residual activity was 110% in experiment [1]; 107% in [2]; 106% in [3]; 121% in experiment [4]; 92% in experiment [5]; 97% in [6]. For the same compound, the residual activity in experiment [7] was found to be 111%; in [8], 99%; in experiment [9], 107%; in [10] it was 107%; in experiment [11], 100%; in experiment [12], 102%.
